Laboratory results reported in PubChem BioAssay (EPA / NIEHS).
Activity calls are given as the source filed them. Rule for the calls: active = hit-call score of the fitted dose curve at least 0.9, where 1 is the maximum; inactive = score below 0.9.

What follows are molecules tested on CYP2E1 (gene 1571) (assay: LTEA_HepaRG_CYP2E1: Life Technologies and Expression Analysis (LTEA) Assay for CYP2E1 using HepaRG (AID 2283485)). Conditions: mRNA level, 48 h; actives raise or lower the signal.
Experimental: LTEA_HepaRG is a cell based, multiplexed-readout assay that uses HepaRG, a human liver cell line, with measurements taken at 48 hours after chemical dosing on a 96-well plate.LTEA_HepaRG_CYP2E1 is one of 102 assay component(s) measured in the LTEA HepaRG cell culture assay. It is a marker of NR mediated metabolism.Data from the assay component LTEA_HepaRG_CYP2E1 was analyzed into 1 endpoint. This assay endpoint, LTEA_HepaRG_CYP2E1, was analyzed with bidirectional fitting relative to DMSO as the negative control and baseline of activity. Using a type of inducible reporter, measures of mRNA induction for gain or loss-of-signal activity can be used to understand regulation of transcription factor activity. To generalize the intended target to other relatable targets, this assay endpoint is annotated to the cyp intended target family, where the subfamily is xenobiotic metabolism.
A total of 1060 chemcials from the ToxCast library were tested in eight-point concentration-response experiments. Cell culture and cytotoxicity assays were conducted at Thermo Fisher Scientific's Custom Services facility (Madison, WI). A single lot of human HepaRG cells (Thermo Fisher Scientific, Frederick, MD) was used for the cell culture experiments. 96-well format collagen type I coated plates of human HepaRG cells were prepared using established methods. Briefly, cryopreserved HepaRG cells were thawed, plated at a density of approximately 100,000 cells/well in HepaRG Thaw, Plate, and General Purpose media (HPRG770, Thermo Fisher Scientific), and incubated for 48 hours. 0.5% DMSO was selected as vehicle control to balance the requisite need of DMSO in HepaRG cultures to maintain differentiation (for example, baseline metabolism, proportions of hepatocytes vs. cholangiocytes), while enabling further hepatic receptor pathway activation (for example, PXR and CAR) in response to chemical exposure. 48 hours after plating, the culture medium was replaced with HepaRG Serum-Free Incudtion Media. Cells were exposed to each test chemical in duplicate and maintained in CO2 incubators for another 48 hours. Chemical plates were thawed to room temperature and 200x concentrations of treatment groups were prepared. 8-point conentration-reponse curves were made with the highest exposure at 100 uM, followed by half-log dilutions, all in 0.5% DMSO. Each test plate contained variouse controls, induction positive controls (1mM phenobarbital), cytotoxicity positive controls ([…] aflatoxin B1), vehicle controls (0.5% DMSO), and total lysis controls (0.5% DMSO). Cell morphology images were taken using an Essen IncuCyte FLR automated microscope, with six 96-well plates imaged in about 24 minutes. Images were captured and exported and JPEG files. Spent culture media was transfered to black-well plates for the LDH assay, and remaining media was sorted at -80 C for later use. Cells were treated with RLT buffer and frozen until shipped for gene expression analysis. Total RNA was isolated from the cell suspension in 75 uL of Buffer RLT (Qiagen, Germantown, MD 20874) by Quintiles/Expression Analysis (Durham, NC) using a custom isolation procedure. Total RNA from each plate well was transferred to a preamplification plate. Fluidigm's 96.96 Dynamic ArrayTM (Fluidigm, Amsterdam, the Netherlands) technology was used for gene expression analyses by quantitative reverse transcription polymerase chain reaction (qRT-PCR, performed by Quintiles/Expression Analysis, Durham, NC)89. Standard TaqManTM Assays (Applied Biosystems/ThermoFisher Scientific, Foster City, CA) were used to assess the expression of 93 genes selected based on their selectivity and sensitivity to important hepatic receptors known to be modulated by environmental chemicals; importance in human hepatocyte functionality; and hepatotoxicity. […]

| SMILES | outcome | AC50 |
| --- | --- | --- |
| COc1cc(S(=O)(=O)O)c(C)cc1N=Nc1c(O)ccc2cc(S(=O)(=O)O)ccc12 | inactive | – |
| O=[N+]([O-])C(CO)(CO)CO | inactive | – |
| Nc1nc(N)c2nc(CNc3ccc(C(=O)N[C@@H](CCC(=O)O)C(=O)O)cc3)cnc2n1 | – | 0.098 µM (active) |
| CN[C@H]1CC[C@@H](c2ccc(Cl)c(Cl)c2)c2ccc(S(N)(=O)=O)cc21 | – | 13 µM (active) |
| CCCCCCCCCCCC(=O)OC | inactive | – |
| NC(=O)Cn1c(=O)cc(CCN2CCN(c3nccc4sccc34)CC2)c2ccc(F)cc21 | – | 87.6 µM (active) |
| Nc1ccc2c(c1)C(=O)c1ccccc1C2=O | – | 14.3 µM (active) |
| CCCCCCCCCCCCCCCCCC(=O)O | inactive | – |
| CCCCCCCCCCCCCO | inactive | – |
| O=C(O)Cc1ccccc1Nc1c(Cl)cccc1Cl | – | 11.8 µM (active) |
| COC(=O)c1ccc(O)cc1 | inactive | – |
| FC(F)(F)C(F)(F)C(F)(F)C(F)(F)C(F)(F)C(F)(F)CCI | inactive | – |
| CCCCC(CC)COC(=O)CC(C(=O)OCC(CC)CCCC)S(=O)(=O)O (stereo not given) | – | 76.5 µM (active) |
| Clc1cc(Cl)c(Cl)cc1Cl | inactive | – |
| Cc1ccc2ncccc2c1 | inactive | – |
| OC[C@@H](O)[C@@H](O)[C@H](O)[C@H](O)CO | inactive | – |
| CCCCCC(=O)O | inactive | – |
| C=CCOC(=O)c1ccccc1C(=O)OCC=C | inactive | – |
| Cc1ccc(C(C)C)c(O)c1 | inactive | – |
| Cc1c(C(=O)O)c(O)cc2c1C(=O)c1c(O)c([C@@H]3O[C@H](CO)[C@@H](O)[C@H](O)[C@H]3O)c(O)c(O)c1C2=O | inactive | – |

| SMILES | outcome | AC50 |
| --- | --- | --- |
| CC1=C(/C=C/C(C)=C/C=C/C(C)=C/CO)C(C)(C)CCC1 | – | 52.2 µM (active) |
| CC1(C)NC(=O)NC1=O | inactive | – |
| Nc1ccc(S(=O)(=O)c2ccc(N)cc2)cc1 | – | 5.9 µM (active) |
| COc1ccc2c(c1)c(CC(=O)O)c(C)n2C(=O)c1ccc(Cl)cc1 | – | 21.3 µM (active) |
| O=C(O)CCCCC(=O)O | inactive | – |
| Cc1nc(C)nc(N2C[C@@H](C)N(c3ccnc([C@@H](C)O)n3)[C@@H](C)C2)n1 | inactive | – |
| C=CCc1ccc(O)c(OC)c1 | inactive | – |
| CC=Cc1ccc(O)c(OC)c1 | inactive | – |
| CCCc1cc(=O)[nH]c(=S)[nH]1 | inactive | – |
| Cc1cccc([N+](=O)[O-])c1C | inactive | – |
| CCOC(=O)CCC(=O)OCC | inactive | – |
| Cc1ccc(C)c(O)c1C | inactive | – |
| COc1cc(C=O)ccc1O | inactive | – |
| O=C(OCCCCCOC(=O)c1ccccc1)c1ccccc1 | inactive | – |
| CC(C)c1ccc(C(=O)N=C(N)N)cc1S(C)(=O)=O | inactive | – |
| Cc1cc(NC(=O)C(=O)O)cc(C)c1Oc1ccc(O)c2c1CCC2 | – | 1.2 µM (active) |
| Oc1ccc2c(c1)OC[C@@H](N1CCC(O)(c3ccc(F)cc3)CC1)[C@H]2O | inactive | – |
| CCCCOC(=O)CCCCCCCCC(=O)OCCCC | inactive | – |
| CN1CCN(Cc2cc(-c3ccc4[nH]c(=O)oc4c3)co2)[C@@H](c2ccc(F)cc2)C1 | – | 50 µM (active) |
| CCCCCCCCCCO | inactive | – |
